In PubChem BioAssay (EPA / NIEHS):
Inconclusive results are not listed. Activity calls are given as the source filed them. The calls were made as follows: active = hit-call score of the fitted dose curve at least 0.9, where 1 is the maximum; inconclusive = response in the unintended direction; inactive = score below 0.9.

Key:
[1] = biological target: Estrogen receptor (Homo sapiens) (UniProt P03372); test: NVS_NR_hER: NovaScreen (NVS) Nuclear Receptor Binding Assay for human Estrogen Receptor (ER) (AID 2283348)
Method in brief: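 Radiodetection of ligand displacement in a lysate-based, cell-free format using MCF7 extracts, read at 18 hours. Duplicate 25 uM primary testing, then concentration series for actives.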

[2] = biological target: bovine Estrogen Receptor (ER), ESR1 (gene 407238) (UniProt P49884); test: NVS_NR_bER: NovaScreen (NVS) Nuclear Receptor Binding Assay for bovine Estrogen Receptor (ER) (AID 2283345);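 also: actives lower the bound radioligand count which means they displace the ER ligand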
Method in brief: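 Displacement of a radioligand from estrogen receptor in bovine uterine membrane preparations; scintillation signal taken at 18 hours, DMSO as baseline. Single-concentration duplicates (25 uM) preceded concentration-response follow-up of actives.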

[3] = biological target: Estrogen receptor (Homo sapiens) (UniProt P03372); test: OT_ER_ERaERa_1440: Odyssey Thera (OT) 24-hour HEK293T Protein-Complementation Assay for Estrogen Receptor-alpha/-alpha Homodimer (AID 2283349);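 also: hits raise fluorescence above DMSO for agonists and antagonists alike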
Method in brief: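 Stably transfected HEK293T; ERα LBD homodimer PCA. 24 h dosing, fluorescence intensity read, gain-of-signal vs DMSO.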

[4] = biological target: Estrogen receptor (Homo sapiens) (UniProt P03372); test: OT_ER_ERaERa_0480: Odyssey Thera (OT) 8-hour HEK293T Protein-Complementation Assay for Estrogen Receptor-alpha/-alpha Homodimer (AID 2283351);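 also: rise in fluorescence from reassembled reporter fragments on ERα LBD homodimer in nucleus or whole cell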
Method in brief: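 HEK293T cells stably expressing a PCA pair of ER alpha LBD (residues 310-547) were dosed for 8 hours. The gain in fluorescence intensity, nuclear for agonists and whole-cell for antagonists, was measured by laser scanning cytometry against DMSO vehicle.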

Chain of bovine Estrogen Receptor (ER), ESR1 (gene 407238) (P49884 whole entry, looked up): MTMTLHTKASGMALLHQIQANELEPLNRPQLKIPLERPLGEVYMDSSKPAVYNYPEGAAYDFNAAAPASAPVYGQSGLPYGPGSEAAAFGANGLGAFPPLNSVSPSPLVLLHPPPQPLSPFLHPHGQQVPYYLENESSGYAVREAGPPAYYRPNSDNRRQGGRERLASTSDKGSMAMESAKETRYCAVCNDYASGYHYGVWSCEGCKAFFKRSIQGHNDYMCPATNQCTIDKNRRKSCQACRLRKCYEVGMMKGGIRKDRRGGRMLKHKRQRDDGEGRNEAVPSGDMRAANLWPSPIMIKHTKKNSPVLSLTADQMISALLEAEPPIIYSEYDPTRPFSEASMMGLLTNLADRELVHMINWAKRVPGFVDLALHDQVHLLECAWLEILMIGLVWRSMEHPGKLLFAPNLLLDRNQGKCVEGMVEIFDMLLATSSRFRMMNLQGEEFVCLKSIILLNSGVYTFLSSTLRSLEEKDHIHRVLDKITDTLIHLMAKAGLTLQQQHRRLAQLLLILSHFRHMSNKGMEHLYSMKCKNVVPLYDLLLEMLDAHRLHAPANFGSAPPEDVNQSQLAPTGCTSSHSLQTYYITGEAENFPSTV
Chain of Estrogen receptor (Homo sapiens) (P03372 whole entry, looked up, the tested form may be a part): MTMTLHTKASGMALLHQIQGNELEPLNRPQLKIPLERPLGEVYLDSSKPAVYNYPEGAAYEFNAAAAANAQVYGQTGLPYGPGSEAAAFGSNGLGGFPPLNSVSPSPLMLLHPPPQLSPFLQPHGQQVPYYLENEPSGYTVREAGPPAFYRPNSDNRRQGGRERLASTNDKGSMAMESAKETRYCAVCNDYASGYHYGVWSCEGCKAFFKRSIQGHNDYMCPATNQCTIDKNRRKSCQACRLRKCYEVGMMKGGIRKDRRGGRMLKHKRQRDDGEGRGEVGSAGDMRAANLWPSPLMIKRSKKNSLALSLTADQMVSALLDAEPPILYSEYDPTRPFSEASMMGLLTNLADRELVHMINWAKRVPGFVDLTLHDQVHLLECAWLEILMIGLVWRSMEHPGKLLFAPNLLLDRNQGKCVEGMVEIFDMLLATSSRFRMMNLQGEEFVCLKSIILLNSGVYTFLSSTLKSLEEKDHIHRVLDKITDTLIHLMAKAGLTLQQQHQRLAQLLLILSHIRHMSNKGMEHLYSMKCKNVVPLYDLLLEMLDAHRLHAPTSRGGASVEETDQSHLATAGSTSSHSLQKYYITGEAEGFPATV

Question: Which outcome [1] does the source give for `O=C(O)CCCCCCCCCC(=O)O` here?
Answer: Its outcome is “inactive”.

Question: `C=CC(=O)OCCOC(=O)C=C` was tested. Which outcome [2] did it give?
Answer: The outcome was “inactive”.

Question: What about the outcome [1] of the same molecule?
Answer: Its outcome is “inactive”.

Question: Which outcome [2] does the source give for `O=C(OCC1CCC2OC2C1)C1CCC2OC2C1` (stereo not drawn) here?
Answer: Its outcome is “inactive”.

Question: What about the outcome [3] of the same molecule?
Answer: Its outcome is “inactive”.

Question: And the AC50 [4]?
Answer: Its AC50 is 12.1 µM (active).

Question: What does the source list for `Cc1cccc(N)n1`?
Answer: outcome [2]: inactive; outcome [1]: inactive

Question: How did the outcome [3] turn out when `CC(CC=O)CCCC(C)(C)O` (stereo not drawn) was run?
Answer: The outcome was “inactive”.

Question: And the outcome [4]?
Answer: The outcome was “inactive”.

Question: For `CC(=O)NS(=O)(=O)c1ccc(N)cc1`, which outcome [1] is on record?
Answer: Its outcome is “inactive”.

Question: Which outcome [3] does the source give for `O=C(C(Cl)Cl)N1CCOC12CCCCC2` here?
Answer: The outcome was “inactive”.

Question: And the outcome [4]?
Answer: Its outcome is “inactive”.

Question: Which outcome [1] does the source give for `COC(=O)C1=C(C)NC(C)=C(C(=O)OCC(C)C)C1c1ccccc1[N+](=O)[O-]` (stereo not drawn) here?
Answer: Its outcome is “inactive”.

Question: How did the outcome [1] turn out when `Nc1ccc2cc3ccccc3cc2c1` was run?
Answer: Its outcome is “inactive”.

Question: Which outcome [2] does the source give for `O=S1(=O)OC(c2ccc(O)cc2)(c2ccc(O)cc2)c2ccccc21` here?
Answer: Its outcome is “inactive”.

Question: What about the AC50 [1] of the same molecule?
Answer: The AC50 was 13.2 µM (active).

Question: And the outcome [3]?
Answer: Its outcome is “inactive”.

Question: What about the outcome [4] of the same molecule?
Answer: The outcome was “inactive”.

Question: Which outcome [2] does the source give for `O=C(c1ccccc1)c1ccc(O)c(O)c1O` here?
Answer: Its outcome is “inactive”.

Question: And the outcome [1]?
Answer: Its outcome is “inactive”.

Question: With `CCC(Cc1ccccc1)(C(=O)c1ccc(N2CCOCC2)cc1)N(C)C` (stereo not drawn) as the molecule, how does the outcome [1] read?
Answer: Its outcome is “inactive”.

Question: With `COc1cc(NC(=O)CC(C)=O)c(OC)cc1Cl` as the molecule, how does the outcome [1] read?
Answer: Its outcome is “inactive”.

Question: Which results are given for `Cc1ccc(C(C)(C)C)cc1`?
Answer: outcome [3]: inactive; outcome [4]: inactive

Question: What does the source list for `NC(CO)(CO)CO`?
Answer: outcome [2]: inactive; outcome [1]: inactive; outcome [3]: inactive; outcome [4]: inactive

Question: How did the outcome [1] turn out when `O=C(O)CCCC[C@@H]1SC[C@@H]2NC(=O)N[C@@H]21` was run?
Answer: Its outcome is “inactive”.

Question: And the outcome [3]?
Answer: Its outcome is “inactive”.

Question: And the outcome [4]?
Answer: Its outcome is “inactive”.

Question: Which results are given for `OC1CCCC1`?
Answer: outcome [2]: inactive; outcome [1]: inactive; outcome [3]: inactive; outcome [4]: inactive

Question: Which outcome [1] does the source give for `CC(C)C1=CC2=CC[C@@H]3[C@](C)(CCC[C@@]3(C)C(=O)O)[C@H]2CC1` here?
Answer: The outcome was “inactive”.

Question: What about the AC50 [3] of the same molecule?
Answer: The AC50 was 12 µM (active).

Question: And the outcome [4]?
Answer: The outcome was “inactive”.

Question: What does the source list for `CC1=CC[C@H]2C[C@@H]1C2(C)C`?
Answer: outcome [3]: inactive; outcome [4]: inactive

Question: Which results are given for `CCO[Si](C)(OCC)OCC`?
Answer: outcome [3]: inactive; outcome [4]: inactive
